The full ranking holds about 33,000 sequences; the median of “E-score (-0.5 to 0.5)” is about -0.021, and the highest 2% start at about 0.32. The sample as a whole holds a higher share of the highest values than the screen did.

This test addresses T1, Zap1 (UniProt P47043).
T1 sequence: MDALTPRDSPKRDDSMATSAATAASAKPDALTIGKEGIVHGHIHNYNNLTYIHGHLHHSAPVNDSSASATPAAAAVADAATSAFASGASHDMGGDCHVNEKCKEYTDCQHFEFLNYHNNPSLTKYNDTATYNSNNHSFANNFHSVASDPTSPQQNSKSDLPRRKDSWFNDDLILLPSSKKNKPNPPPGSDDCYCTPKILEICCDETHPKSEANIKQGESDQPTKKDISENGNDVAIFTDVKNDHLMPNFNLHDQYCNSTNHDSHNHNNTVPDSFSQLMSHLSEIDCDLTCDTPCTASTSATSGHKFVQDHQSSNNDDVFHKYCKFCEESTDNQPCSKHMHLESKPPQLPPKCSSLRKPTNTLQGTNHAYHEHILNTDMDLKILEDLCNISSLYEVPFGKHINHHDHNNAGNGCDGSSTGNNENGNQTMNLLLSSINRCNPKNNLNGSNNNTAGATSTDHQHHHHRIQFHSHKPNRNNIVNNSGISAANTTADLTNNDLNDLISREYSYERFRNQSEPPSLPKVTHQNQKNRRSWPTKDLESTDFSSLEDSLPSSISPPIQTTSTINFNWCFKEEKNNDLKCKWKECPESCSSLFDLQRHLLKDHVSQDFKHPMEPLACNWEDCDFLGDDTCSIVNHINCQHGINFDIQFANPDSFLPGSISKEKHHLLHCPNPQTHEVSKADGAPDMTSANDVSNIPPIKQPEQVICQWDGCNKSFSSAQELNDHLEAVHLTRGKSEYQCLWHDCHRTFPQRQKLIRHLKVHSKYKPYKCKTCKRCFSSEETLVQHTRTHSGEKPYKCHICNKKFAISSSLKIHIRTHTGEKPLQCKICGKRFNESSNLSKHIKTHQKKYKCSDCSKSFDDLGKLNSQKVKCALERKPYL
Kind of test: PBM E-score (8-mer binding enrichment) (E-score (-0.5 to 0.5)); higher = stronger / more preferred TF binding. To be noted: protein concentration: 200 nM; construct: GST-full length. How it is done:
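Universal 'all 10-mer' protein binding microarrays (Agilent AMADID 015681) probed with GST-tagged S. cerevisiae TFs (full-length or DBD) made by in vitro transcription/translation (PURExpress), about 100-200 nM. Bound TF was detected with fluorescent anti-GST. Each ungapped 8-mer (which stands for itself and its reverse complement) is scored by the PBM enrichment score (E-score), a modified Wilcoxon-Mann-Whitney statistic from -0.5 to +0.5, computed with the Universal PBM Analysis Suite. Scale: above 0.35 generally sequence-specific binding.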
ACGTTAAG: the “PBM E-score” value turned out to be -0.0481.
With CGGTACCG, the “PBM E-score” value was 0.38.
AGTACCCA: the “PBM E-score” value is 0.289.
For GGGTTACC, the “PBM E-score” value amounted to 0.463.
With GGAACCAC, the “PBM E-score” value was determined as 0.0961.
As to CTTGAGCC, the “PBM E-score” value was -0.111.
As for GAATGGTA, the figure is 0.202.
As for CGCGGCAG, the figure is -0.049; as for TCCTCACA, 0.0409.
As for GGATACAA, the figure is 0.0969; as for CGGAACCC, 0.326.
In the case of CGAAGCAA, the “PBM E-score” value is -0.00093.
The result for AACTAAAC reads 0.181.
On to CGTGACCA, for which the “PBM E-score” value turned out to be 0.35.
On to AACCTGTG, for which the “PBM E-score” value was 0.207.
As for TATAACCA, the “PBM E-score” value is 0.45.
The result for AAATGACC reads 0.317; that for ACCCTAAA, 0.416; that for AGGGACTA, -0.104.
In the case of CGGGTGAC, the “PBM E-score” value came out at 0.167.
The result for CACCGCGG reads 0.176; that for CAGCAAGC, -0.389; that for ACCCAGGG, 0.0854.
Consider AACCCTCC, for which the “PBM E-score” value is 0.185.
For ACAACTAT, the “PBM E-score” value was 0.204.
As for CATCCTCC, the figure is -0.176; as for AAGGGGTC, 0.264.
The result for GAGACAAA reads -0.173.
As for ACAAAGGC, the figure is 0.0392; as for CTTATTTA, 0.0152.
Regarding CTGTTATC, the “PBM E-score” value came to 0.0763.
On to CACCCTGC, for which the “PBM E-score” value stood at 0.331.
Regarding AACCCATA, the “PBM E-score” value is 0.391.
The result for GGGGGTCA reads -0.132.
The result for AGAACCTA reads 0.0497; that for CCAGGGGA, -0.0512.
Take ATCGTTCA: the “PBM E-score” value is 0.092.
The result for TAGGTTGA reads 0.101; that for CTATAATC, -0.017; that for ACCCCGGG, 0.34.
As for AGGGGGTA, the figure is 0.0442.
CTAGTTCA: the “PBM E-score” value was -0.00273.
The result for ACAGAGTA reads -0.0251.
The result for CAATCCAG reads -0.0505.
As for GTTATAAA, the figure is 0.279; as for AAGTTACT, -0.0263; as for GAGTTTAA, 0.121.
For ATTAACCC, the “PBM E-score” value is 0.334.
As for ATACCAAA, the “PBM E-score” value was 0.153.
The result for CATCGACC reads -0.0318.
The result for CGTAGTTC reads -0.125; that for CAGCTGGA, -0.131.
As for CCCTTTAG, the figure is 0.127; as for CGGAACTA, 0.141; as for AGCCCTAC, -0.12.
With TGGTCACA, the “PBM E-score” value was 0.231.
With AAAAGGAT, the “PBM E-score” value was 0.0556.
The result for CTACCCTA reads 0.291; that for GGAACACC, 0.105; that for GAGTTGCA, -0.0948.
Take CACTAGAG: the “PBM E-score” value is 0.0544.
The result for AACATGCG reads -0.0232; that for AAATACCA, 0.129.
With GACCTCGA, the “PBM E-score” value was determined as 0.277.
Take CCCTAGAA: the “PBM E-score” value is 0.177.
The result for GCCTACTA reads -0.0183; that for AGGGTTGG, 0.333; that for AGTTAGTA, -0.00813.
As for CCCAAGGG, the figure is 0.326; as for TATCCGGA, 0.0937.
As for GCATAAGC, the “PBM E-score” value was -0.0977.
Turning to ACGACCCA, the “PBM E-score” value stood at 0.2.
The result for ACCCTGAA reads 0.399.
For the sequence GATTAACC, the “PBM E-score” value is 0.173.
As for CCGAGAAA, the “PBM E-score” value came out at 0.187.
Take AGGTGGGC: the “PBM E-score” value is -0.0375.
Regarding CACCCCTC, the “PBM E-score” value came to 0.239.
Turning to CATGTGCA, the “PBM E-score” value came out at 0.0255.
As for GGTCGCGA, the figure is 0.32.
As for GGCCAGTA, the figure is 0.177.
The result for ATATCAGA reads 0.0906; that for ACCCTAGC, 0.247.
For the sequence CCCACCCG, the “PBM E-score” value is 0.324.
Turning to GAAGATGA, the “PBM E-score” value is 0.0533.
As for GTGATGTA, the figure is 0.013; as for CTCGAAGA, 0.0261.
In the case of CGCAACCG, the “PBM E-score” value is 0.281.
GACCCCTC: the “PBM E-score” value is 0.138.
As for CAGGTACA, the figure is 0.101; as for GGTTTGTA, 0.119.
For AGAGTACT, the “PBM E-score” value is -0.144.
The result for AACCCCGA reads 0.266; that for AACAACAA, 0.181; that for AAGGTTAG, 0.35.
For the sequence ACTACCTA, the “PBM E-score” value worked out at 0.161.
The result for ACGTCACT reads -0.246; that for CCCCTACA, -0.0402.
In the case of AGGAACAA, the “PBM E-score” value was 0.00761.
Consider AAGACCGC, for which the “PBM E-score” value was 0.0669.
As for TCGTTACA, the “PBM E-score” value was found to be -0.024.
The result for TGGTTACA reads 0.395.

(Values after the supplement of paper PMC3334620.)
